# Shown are actives, neighbours in structure and some others; about 4% of the full set was active somewhere.
# Measles CPE = protection of cells from measles virus. Measles virus-infected cells, CPE protection, absorbance. protection (pct of control), % at 4 µM. actives 1.5% (n = 140,000). AID 841; in the data active = protection mostly above about 24%, no sharp cut-off; inactive = mostly below about 26%
# ROMK mod = human ROMK K+ channel modulation, primary screen; B-score at 10 µM; P48048; AID 1918; actives 2% (n = 130,000); Tet-inducible ROMK, thallium flux fluorescence; actives lie on both sides;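 active = signal ratio slope over the read window, or its plate-corrected B-score, at least 3 SD from the plate mean, either direction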;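 also: B-score of the F/F0 ratio slope over 7 to 12 s after thallium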
# Target sequence (P48048 whole entry, looked up): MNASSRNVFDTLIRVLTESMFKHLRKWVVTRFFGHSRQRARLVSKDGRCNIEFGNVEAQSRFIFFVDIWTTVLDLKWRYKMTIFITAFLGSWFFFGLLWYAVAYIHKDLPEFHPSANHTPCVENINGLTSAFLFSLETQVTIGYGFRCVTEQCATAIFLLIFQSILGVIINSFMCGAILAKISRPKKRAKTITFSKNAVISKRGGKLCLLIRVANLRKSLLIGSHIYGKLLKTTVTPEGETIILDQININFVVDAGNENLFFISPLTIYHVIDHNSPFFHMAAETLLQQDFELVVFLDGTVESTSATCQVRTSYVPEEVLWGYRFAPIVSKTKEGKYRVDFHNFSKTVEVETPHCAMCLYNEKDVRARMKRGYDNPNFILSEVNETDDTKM
# KCC2 mod = KCC2 (human) Cl- transport modulation; KCC2 cells, thallium flux FluoZin-2 fluorescence; B-score of Tl+ flux slope (higher = more flux/activation; lower = inhibition) at 10 µM; actives 2.2% (n = 190,000); AID 1456;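 active = thallium flux slope and its plate-corrected score both differing from the plate sample mean at a set confidence after two filtering rounds, in either direction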;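 also: slope of fluorescence scaled to starting intensity during 10 to 20 s after thallium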
# Arbovirus anti = antivirals against arbovirus infection; arbovirus infection cell-based antiviral screen; inhibition, % at 10 µM; actives 0.37% (n = 200,000); AID 1251; in the data active = inhibition above about 30%
# HSV augment = increases HSV replication in cells | HSV replication augmentation in cells, fold increase | maximum fold increase | actives 0.005% (n = 220,000) | AID 1956; in the data active = maximum fold increase above about 1.5; inconclusive = no clear call, values can overlap the other calls; tested in PC3 cells
# KCC2 secondary = KCC2 (human) modulation, secondary assay | shares compounds with KCC2 mod | HEK293-KCC2, thallium flux, FluoZin2 fluorescence; active compounds read high | normalised thallium flux (F/F0 slope) at 10 µM | actives 15% (n = 3,700) | AID 1713;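 active = thallium flux slope above the same plate's solvent-only control mean plus 3 SD; inconclusive = the two replicate wells disagree; inactive = no significant difference from solvent-only control wells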
# KCC2 bumet counter = bumetanide-insensitive thallium flux in KCC2 cells with ouabain, counter-screen | HEK293-KCC2 + bumetanide/ouabain, thallium flux FluoZin2; active compounds read high | shares compounds with KCC2 mod | normalized thallium flux at 10 µM | actives 49% (n = 3,700);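 active = thallium entry rate above the same plate's blocked-transporter control wells by more than 3 SD; inconclusive = the two repeat wells disagree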;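 also: raw slope of fluorescence over initial fluorescence between 10 and 20 s after thallium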
# KCC2 secondary2 = KCC2 (human) modulation, second secondary assay | normalized thallium flux at 10 µM | shares compounds with KCC2 mod | actives 23% (n = 3,700) | AID 1715 | HEK293-KCC2, thallium flux FluoZin2 fluorescence; actives lie on both sides; F/F0 rise rate, 10–20 s post-thallium;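 active = thallium flux slope more than 3 SD above or below the plate's solvent-only control mean, mostly below; inconclusive = the two repeat wells disagreed; inactive = no significant shift from solvent-only controls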;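 also: raw slope with 0.1% DMSO as baseline and bumetanide as block control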
# HEK counter1 = acts in parental HEK cells, KCC2 counter-screen | shares compounds with KCC2 mod | HEK293 parental cells, thallium flux FluoZin2, ouabain; baseline-ratio fluorescence slope, 10–20 s after thallium | thallium flux rate (normalised fluorescence) at 10 µM | actives 46% (n = 3,700);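 active = thallium flux rate significantly above the same plate's solvent-only control wells, beyond their mean plus 3 SD; inconclusive = the two replicate wells gave conflicting results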
# KCC2 ouabain = KCC2 (human) modulation, ouabain retest | shares compounds with KCC2 mod | HEK293-KCC2, thallium flux FluoZin2 fluorescence; bidirectional: low = inhibitor, high = activator | raw Tl+ flux slope (below DMSO = inhibition, above = activation) at 10 µM | actives 48% (n = 3,700);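 active = thallium flux slope beyond 3 SD from same-plate DMSO control mean in most replicates, usually higher, sometimes lower; inconclusive = repeat tests gave conflicting results; inactive = no significant difference from controls in most replicates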;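 also: slope of initial-normalized fluorescence between seconds 10 and 20 after thallium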
# HEK293 Tl flux2 = parental HEK flux effect, counter-screen 2 | thallium flux slope at 10 µM | HEK293 parental, thallium flux FluoZin-2 fluorescence slope | AID 1718 | shares compounds with KCC2 mod | actives 33% (n = 3,700);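 active = thallium flux slope above the same plate's solvent-control mean plus 3 SD in both duplicate wells; inconclusive = duplicate wells that disagreed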;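 also: run without ouabain in cells lacking the KCC2 cotransporter; slope of fluorescence scaled to its starting value between 10 and 20 s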
# * marks the source's active call; other numbers are inactive results; i = inactive; ? = inconclusive; / = not tested or not shown.
SMILES,Measles CPE,ROMK mod,KCC2 mod,Arbovirus anti,HSV augment,KCC2 secondary,KCC2 bumet counter,KCC2 secondary2,HEK counter1,KCC2 ouabain,HEK293 Tl flux2
N/C(Cc1ccccc1)=N\OC(=O)c1cccc2ccccc12,7.7,-1.45,/,-4.1,i,/,/,/,/,/,/
CCOC(=O)c1ccc(Cl)c(NC(=O)c2cccnc2)c1,/,/,/,-2.7,i,/,/,/,/,/,/
CC(Sc1nnc2ccccn12)C(=O)Nc1ccc2c(c1)OCCO2 (stereo unspecified),/,-0.579,/,3.2,i,0.00653,0.00499,0.0314,0.00804,0.0187,0.0103
COCc1cnc(C)nc1N,/,0.0473,-0.583,4.2,i,/,/,/,/,/,/
CN(Cc1ccccc1)c1nc(N)nc(Cl)c1C=O,/,-3.39,-4.95*,6.7,i,0.00721,0.00653,0.0324,0.00394,0.012*,0.0121
CCCn1nc([N+](=O)[O-])c(C(C#N)c2nc3ccccc3o2)c(Cl)c1=O (stereo unspecified),11.7,/,-6.58*,26.4,i,0.00722,?,0.022*,0.00576*,0.0119*,0.00886
CN1c2ccccc2C(C)(C)[C@]12C=Cc1cc(O)ccc1O2,2.6,-1.75,-3.39*,-2.9,/,0.00752,?,0.033,0.00698,0.0159*,0.0108
CCOC(=O)C1=C(C)N(C)C(C)=C(C(=O)OCC)C1c1ccsc1,/,-0.523,-0.352,-1.0,i,/,/,/,/,/,/
O=C(CCN1CCN(c2ccccc2)CC1)N/N=C/c1ccccc1OC(F)F,/,0.689,-0.291,-12.7,i,/,/,/,/,/,/
Nc1nc(SCC(=O)Nc2ccc(Cl)cn2)n[nH]1,/,0.276,12.7*,5.5,i,0.0107,0.00613,0.0312,0.0085,0.0184,0.0107
O=C(c1ccc(-n2cnnn2)cc1)N(C1CCCCC1)C1CCCCC1,/,0.169,0.0271,5.0,i,/,/,/,/,/,/
COc1ccc(C(=O)NCCSc2ccccc2)cc1,5.6,-0.938,-1.12,-10.4,i,/,/,/,/,/,/
C/C(=N\NC(=O)c1cccc([N+](=O)[O-])c1)c1ccco1,/,/,12.4*,/,i,0.00766,0.0246*,0.0378,0.0192*,0.0291*,0.0258*
CC1=NN(c2ccccc2)C(=O)C1C(=O)c1cc([N+](=O)[O-])cc([N+](=O)[O-])c1 (stereo unspecified),/,1.01,-0.386,0.0,i,/,/,/,/,/,/
O=C(Nc1nnc(-c2ccccc2Cl)o1)c1cc2cc([N+](=O)[O-])ccc2s1,8.5,0.486,6.56*,-3.5,i,0.00549,0.0147*,0.0344,0.0163*,?,0.0166*
COc1cc(S(=O)(=O)NCc2ccccc2)ccc1Br,8.0,1.04,-0.905,-7.6,i,/,/,/,/,/,/
O=P(Cc1cc(Br)cc(Br)c1OCCO)(c1ccccc1)c1ccccc1,/,/,-1.18,/,i,/,/,/,/,/,/
CCCS(=O)(=O)NCc1ccc2c(c1)cc(C)n2C,8.2,-0.613,0.235,-1.2,i,/,/,/,/,/,/
CN(C(=O)COC(=O)/C=C/c1ccc2ccccc2n1)C1CCS(=O)(=O)C1 (stereo unspecified),/,-0.273,-2.32,7.3,i,/,/,/,/,/,/
COC(=O)CCC(=O)NNC(=O)c1cccc(Br)c1,7.3,-0.581,-0.871,-4.0,i,/,/,/,/,/,/
Oc1ccc(Cl)cc1C1=NNC(c2cccs2)C1 (stereo unspecified),/,/,68.4*,/,i,0.00995,0.0979*,?,0.0612*,0.0771*,0.0231*
CC1CCN(c2c(NCC3CCC(C(=O)NCCc4ccccc4)CC3)c(=O)c2=O)CC1 (stereo unspecified),19.6,-0.153,-4.74*,-0.2,i,0.00543,0.00526,?,0.00718,0.0181,0.0109
COC(=O)C(CCSC)NS(=O)(=O)c1ccc(Cl)cc1 (stereo unspecified),/,-0.0782,0.643,9.9,i,/,/,/,/,/,/
N#Cc1c(NC(=O)c2ccc(Cn3cc(Br)cn3)o2)sc2c1CCCCC2,22.9,/,-0.681,-5.1,i,/,/,/,/,/,/
COCC(=O)/C=C1\Sc2ccccc2N1C,11.9,/,0.133,3.0,i,/,/,/,/,/,/
SMILES,Measles CPE,ROMK mod,KCC2 mod,Arbovirus anti,HSV augment,KCC2 secondary,KCC2 bumet counter,KCC2 secondary2,HEK counter1,KCC2 ouabain,HEK293 Tl flux2
Cc1oc(-c2ccc(Cl)cc2)nc1CS(=O)CC(=O)NCc1cccs1 (stereo unspecified),10.1,/,-3.6*,-9.1,i,0.00647,0.00644,0.0283,0.00686,0.0173,0.00968
COc1ccc(C(=O)NC(=S)NNC(=O)c2ccc3ccccc3n2)cc1,/,/,56.9*,/,i,?,0.0721*,?,0.0673*,0.0629*,0.042*
CC1=CC2=NC(=O)/C(=C/c3coc4ccc(Cl)cc4c3=O)C(=N)N2O1,/,/,-9.45*,/,?,0.00402*,-0.0043*,0.0147*,0.000436*,0.00258*,0.00258*
CN(Cc1ccccc1)C(=O)CSc1nc2ccccc2c(=O)n1Cc1ccco1,4.1,/,-3.49*,13.0,i,0.0072,0.00313*,0.0263*,0.00575*,0.0153*,?
CCOC(=O)n1c(O)c(N=NC(N)=S)c2cc(C)ccc21,/,/,17.8*,/,i,0.0159,0.0384*,?,0.0143*,0.0311*,0.0163*
CCN(CC)CCN(Cc1cc2ccc(C)c(C)c2[nH]c1=O)C(=S)NCc1ccco1,/,0.554,0.648,-17.9,i,/,/,/,/,/,/
O=C(NNC(=S)NC(=O)c1ccco1)c1ccc(F)cc1,/,/,59.6*,/,i,0.0258*,0.0632*,?,0.0352*,0.0432*,0.0186*
COc1ccc(CN(Cc2ccc(C(=O)O)cc2)C(=S)Nc2ccc(C)cc2)cc1OC,/,0.0389,0.115,0.3,i,/,/,/,/,/,/
O=C(NC(=S)Nc1ccc2oc(=O)ccc2c1)c1ccco1,/,/,22.1*,/,i,0.00592,0.0493*,0.0441*,0.0297*,0.0463*,0.029*
O=C1CCCc2c1[nH]c1ccc(CN3CCCCC3)cc21,12.9,/,-5.07*,-13.2,i,0.00521,0.00482,0.0293,0.00772,0.0185,0.0103

# High-throughput results (PubChem BioAssay)
